Among all 300,000 compounds or so, about 2,500 (0.83%) were called active. This is one part of a sample in which actives are shown more often than they occur. A number with no mark means an inactive call.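 The calls were made as follows: active = inhibition above the mean of all tested compounds plus 3 SD, set per screening campaign (cut at about 24% in these data); inactive = the rest.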
Tested on: tRNA 2'-phosphotransferase TPT1 (Candida albicans SC5314)
Test: tRNA 2'-phosphotransferase blockers, C. albicans – biochemical, fluorescence polarization, primary screen (AID 1962);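 also: plate controls were DMSO alone for no effect and ferristatin control at 100 nM for full effect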
Conditions: recombinant caTPT1, FP RNA substrate dephosphorylation; at 5 µM; hits give high values

Structure (SMILES) | inhibition
COc1ccc(Cn2c(=O)cc(C)[nH]c2=S)cc1 | -2.44%
COc1cccc(OC)c1C(=O)Nc1sc2c(c1C(N)=O)CCCC2 | -0.1%
N#CC1=C(N)Oc2c(sc3ccccc23)C1c1ccco1 (stereo not drawn) | 100% (active)
O=c1[nH]nc(SCCS(=O)(=O)c2ccc(F)cc2)n1-c1ccccc1C(F)(F)F | -4.89%
CC(=O)N1N=C(c2ccncc2)OC1(Cc1ccccc1)Cc1ccccc1 | -0.93%
OCC[C@H]1C[C@H](O)[C@@H](O)[C@]2(CCc3ccccc3O2)O1 | -0.81%
CC1CCC(CN2CCN=C2N(C)C)CC1 (stereo not drawn) | -1.25%
COc1ccc2ccccc2c1CNc1nnnn1C | -1.06%
COc1ccc(C(=O)N/N=c2\oc3ccccc3cc2C(N)=O)cc1 | 4.71%
CC(CCN1CCN=C1N(C)C)c1ccccc1 (stereo not drawn) | 1.38%
NS(=O)(=O)c1cccc(NC(=O)CN2CCCc3ccccc32)c1 | 14.5%
CC1=CC2=NC(=O)/C(=C/c3coc4ccccc4c3=O)C(=N)N2O1 | 34.6% (active)
COc1ccccc1/C=N/Nc1nc(C)c(C(C)=O)s1 | 28% (active)
CCOC(=O)c1cc(NC(=O)c2cccnc2)ccn1 | -2.33%
Cc1cc(O)c(C(=O)/C=C/c2c(F)c(F)c(F)c(F)c2F)c(=O)o1 | 44.1% (active)
Oc1ccc(/C=N/Nc2nc(-c3ccccc3F)nc3ccccc23)c(O)c1 | 24.8% (active)
Cc1ccc(-n2c(SCC(=O)NCCC3=CCCCC3)nc3n[nH]c(C)c3c2=N)cc1Cl | 0.45%
CCC(c1nnnn1Cc1ccco1)N(Cc1cc2cc(OC)ccc2[nH]c1=O)C1CCCCC1 (stereo not drawn) | 38.4% (active)
Cc1cccn2c(=O)c(/C=C3\SC(=S)N(CC(C)C)C3=O)c(NCCCOC(C)C)nc12 | 63.5% (active)
Cc1c(C(=O)N2CCCc3ccccc32)sc2nc(-c3ccccc3)cn12 | -1.15%
C=CCn1c(COc2ccc(F)cc2)nnc1SCC(=O)Nc1cccc(S(N)(=O)=O)c1 | -5.67%

Structure (SMILES) | inhibition
O=C(/C(=C/c1cccc(Cl)c1)c1nc2ccccc2[nH]1)c1ccccc1 | 6.55%
COc1ccc2cc(C(=O)C3CCCN(C(=O)c4sc(C)nc4C)C3)ccc2c1 (stereo not drawn) | -0.57%
CN=C(c1ccccc1)c1c(C)cccc1C | -0.46%
Cc1cc(C)c(/C=C2\C(=O)Nc3ccccc32)[nH]1 | 101% (active)
CNC(=S)NNC(=O)c1oc2nc(-c3ccccc3)cc(-c3ccco3)c2c1N | 5.89%
CC1=NN(c2ccccc2)C(=O)C1C(=O)c1ccc([N+](=O)[O-])cc1 (stereo not drawn) | 0.3%
NC(=O)c1c(Nc2nc3c(F)cccc3s2)sc2c1CCCC2 | 85.5% (active)
CN1CCN(Cc2nc3cc(NC(=O)COc4ccc([N+](=O)[O-])cc4)ccc3n2C)CC1 | -2.77%
COc1ccc(NC(=O)CN(C)C(=O)c2ccc(COc3ccccc3)o2)cc1 | 1.15%
COc1ccc(C(C(=O)NC2CCCCC2)N(C(=O)Cc2c[nH]c3ccccc23)c2ccccc2)cc1OC (stereo not drawn) | 4.78%
Cc1c(C)n2c(SCC(=O)N3CCCC3)nnc2[nH]c1=O | 0.57%
COc1ccc(CCN2C(=O)C(C)=C(C)C2=O)cc1OC | 1.36%
CC(=O)c1ccc(N2C(=NC(=O)C(C)C)SC3CS(=O)(=O)CC32)cc1 (stereo not drawn) | -0.98%
COc1ccccc1C1CC(=O)n2c(nc(-c3ccccc3)c2-c2ccccc2)S1 (stereo not drawn) | -2.44%
O=C(CSc1nnc(Nc2ccccc2)s1)Nc1cccnc1Cl | -0.7%
Cc1ccc2nc(/C(C#N)=C\c3ccc(OC(=O)c4cccs4)cc3)[nH]c2c1 | 4.21%
Oc1ccc(N=Cc2sc3ccccc3c2Cl)cc1 | -0.62%
O=c1oc2ccccc2c(CNc2ccccc2)c1[N+](=O)[O-] | -2.94%
O=C(O)CCCN1C(=O)C2C3c4ccccc4C(c4ccccc43)[C@@H]2C1=O (stereo partly drawn) | 2.01%
COc1ccc(N=C(C)c2sc3ccccc3c2O)cc1 | 63.5% (active)
O=[N+]([O-])c1ccc(N/N=C/c2ccccc2)cc1 | 28.2% (active)

Structure (SMILES) | inhibition
Cc1ccc(Cl)c(NC(=O)CN(C)CC(=O)Nc2ccc(F)c(F)c2F)c1Cl | 2.01%
O=C(Nc1ccc(S(=O)(=O)Nc2nccs2)cc1)c1cc(-c2ccncc2)nc2ccccc12 | 42.7% (active)
O=C(Nc1ccc(S(=O)(=O)Nc2nccs2)cc1)c1cc(=O)[nH]c2ccccc12 | 11.7%
COc1cc(/C=C2\C(=N)N3N=C(CC(=O)N4CCOCC4)SC3=NC2=O)cc(OC)c1OC | 1.57%
COc1cc(NC(=O)C2=CC(c3ccco3)=NS(=O)(=O)N2C)cc(OC)c1OC | -0.29%
O=C(CN1C(=O)NC(Cc2ccccc2)(Cc2ccccc2)C1=O)NCC1CCCCC1 | 0.35%
CCOc1ccc(N=Cc2c(O)n(-c3cccc(C)n3)c(=O)c3ccccc23)cc1 | 1.89%
COc1ccc(Cc2nc(-c3ccccn3)no2)cc1OC | 48.4% (active)
CCOc1cc(-c2cc(-c3ccc(NC(C)=O)cc3)nc(N)c2C#N)ccc1O | 2.32%
O=C(Nc1ccccc1N1CCCC1)c1ccc(F)c(S(=O)(=O)N2CCOCC2)c1 | 0.87%
CCc1ccc(C(CNc2nc(C(F)(F)F)nc3ccccc23)N(C)C)cc1 (stereo not drawn) | -2.4%
CSc1nc(N(C)NC(=O)c2cccc(C)c2)c2ccccc2n1 | -0.9%
Cn1cc(CN2CCCCC2c2ccccn2)c(-c2ccc3c(c2)OCCO3)n1 (stereo not drawn) | -1.42%
O=C(NCCCCCCNC(=O)NCc1ccco1)NCc1ccco1 | -3.7%
O=S(=O)(Nc1ccccc1)c1ccc(NS(=O)(=O)c2cccs2)cc1 | 3.09%
Cc1cc(NC(=O)CCS(=O)(=O)c2ccc(F)cc2)no1 | -4.5%
Cc1cc(Br)ccc1SCC(=O)OCC(=O)NCc1ccc2c(c1)OCO2 | -0.18%
CCc1ccc(Nc2n[n+](-c3ccccc3)c(-c3cccc(Cl)c3Cl)s2)cc1 | -1.82%
NNC(=O)c1oc2nc(-c3ccccc3)cc(-c3ccco3)c2c1N | 79.6% (active)
O=C(N/N=C/c1c[nH]c2ccccc12)c1ccccc1O | -1.65%
CCCCNC(=O)Nc1c(C)cc(SC#N)cc1C | -6.37%
